Lassa entry – blocks Lassa virus binding or cell entry; Potency, µM (highest dose often 49.2 µM), without a hit: at the highest dose activity change, negative = inhibition, most hits filed as inhibitors; Lassa virus pseudotyped entry inhibition, cell-based qHTS; AID 720533; 18,000 compounds, 4.1% hits
MARV entry inh – inhibitors of Marburg virus binding or entry into cells | Marburg virus pseudotype entry/binding inhibition, cell-based | Potency, µM (highest dose often 49.2 µM), inactives show at the top dose activity change, negative = inhibition, most hits filed as inhibitors | 18,000 compounds, 6.5% hits | AID 720532
An asterisk follows results filed as active; ? = inconclusive; nt = no result shown; ! = not confirmed by another sample; [ ] = dose if it differs, or a comment. Shown are actives, neighbours in structure and some others; about 7.1% of the full set was active somewhere. The call rests on the fitted dose curve; tested in HEK293 cells. On the % scale 0 is the no-effect control and ±100 the full control effect; potency means the concentration at half of the fitted maximal effect.

SMILES | Lassa entry | MARV entry inh
O=C1NC(=O)C(c2cccc(Cl)c2)=C1Nc1ccc(Cl)c(C(=O)O)c1 | 17% | -38%
Clc1ccccc1CNCC1CCC(CNCc2ccccc2Cl)CC1 (centres undefined) | 20µM* | 6.3µM*
COP(=O)(OC)[C@@H](O)C(Cl)(Cl)Cl | 4µM* | 10%[17.8 µM]
CC(C)N1CCN(c2ccc(C(=O)c3c(-c4ccc(O)cc4)sc4cc(O)ccc34)cc2)CC1 | ? | 5µM*
CCN(CC)CCOC(=O)c1ccc(N)cc1 | 6% | -12%
C=C1Cc2c(Cl)cc3[nH]c4c5c3c2[C@@]2(O)[C@@H]1C[C@@H]2C(C)(C)O[C@H]5[C@@H]1CC[C@@]2(O)[C@@]35O[C@@H]3[C@@H](O)[C@@H](C(=O)O)O[C@H]5CC[C@]2(C)[C@@]41C | 28µM* | ?
Cc1ccc(CN2[C@@H](C)[C@@H](c3ccccc3)Oc3c(Cl)cccc3S2(=O)=O)cc1 | 2% | ?
N#Cc1ccc2c(c1)C[C@]1(CCCCN3C(=O)c4ccccc4C3=O)Oc3c(c(=O)oc4ccc(F)cc34)[C@@H]2O1 | -24%[8.59 µM] | -26%[8.59 µM]
CCCCCC(=O)CC[C@@H]1[C@@H](C/C=C\CCCC(=O)O)[C@@H](O)C[C@H]1O | -14% | 4%
COC1[C@@H](O[C@@H]2O[C@H](C)[C@@H](O[C@H]3C[C@@](C)(O)[C@H](OC(=O)CC(C)C)[C@H](C)O3)[C@H](N(C)C)[C@H]2O)[C@@H](CC=O)C[C@@H](C)[C@@H](O)/C=C/C=C/C[C@@H](C)OC(=O)C[C@H]1OC(C)=O (some centres undefined) | 9%[17.8 µM] | 7%[17.8 µM]
O=C1Nc2ccccc2C1=C1CCc2cc(O)ccc21 | nt | -21%
O=C(/C=C/c1ccc(O)cc1)c1cccs1 | 3% | 31%
CCCCCC(=O)N1C[C@H](O)[C@@H](n2cc(COC(=O)c3ccccc3)nn2)C[C@H]1c1ccc(OC)cc1 | -29% | ?
Cc1ccc2[nH]c(O)c(N=Nc3ccc(S(N)(=O)=O)cc3)c2c1 | ? | 85%
CN1CCC[C@H]1c1cccnc1 | 7% | 6%
CCCC[C@@H]1CN2[C@@H](CC[C@H](C)[C@@H]2c2ccc(Br)cc2)C(=O)O1 | 5%[8.59 µM] | 5%[8.59 µM]
CCC(=C(CC)c1ccc(O)cc1)c1ccc(O)cc1 | 6.3µM* | ?
CC(C)=CCCC(C)=CCON=C1C[C@@H](O)[C@@H](O)[C@@H]2[C@H]3C(=O)N(Cc4ccccc4)C(=O)[C@@H]3CC[C@@H]12 | -1%[8.59 µM] | 3%[8.59 µM]
COc1cc(/C=C/C(=O)c2cccs2)cc(OC)c1OC | 32µM* | ?
CO[C@H]1[C@H](NC(=O)c2ccsc2)c2ccccc2C12CCN(Cc1cnn(C)c1C)CC2 | 0% | 4%
O=c1[nH]cnc2c1ncn2C1OC(CO)C(O)C1O (centres undefined) | 2% | 9%
CC[C@H]1OC(=O)C[C@@H](O)[C@H](C)[C@@H](O[C@@H]2O[C@H](C)[C@@H](O[C@H]3C[C@@](C)(O)[C@@H](O)[C@H](C)O3)[C@H](N(C)C)[C@H]2O)[C@@H](CC=O)C[C@@H](C)C(=O)/C=C/C(C)=C/[C@@H]1CO[C@@H]1O[C@H](C)[C@@H](O)[C@@H](OC)[C@H]1OC | 1% | -20%
CC(CCN1CCCc2nc(C)c(C)cc21)=NO[C@H](C)c1cn([C@@H]2COC[C@@H]2O)nn1 | nt | 7%[8.59 µM]
COc1ccc(C(=O)NCCN2Cc3cc(C)ccc3OC(C)C2)c(OC)n1 (centres undefined) | -4% | 2µM*
CC1=CC[C@@H](COc2ccccc2)O[C@@]2(C1)C(=O)N(Cc1ccc(F)cc1)c1cccc(Br)c12 | 19%[8.59 µM] | -10%[8.59 µM]
SMILES | Lassa entry | MARV entry inh
CN(C)CCCn1c(-c2nonc2N)nc2cnccc21 | -12% | ?
CCOC(=O)C(CCc1ccccc1)NC1CCc2ccccc2N(CC(=O)O)C1=O (centres undefined) | -1% | 3%
CCN1CCCC1CNC(=O)c1cnn(-c2nccc(-c3cc4ccccc4o3)n2)c1C1CC1 (centres undefined) | -18% | ?
COc1ccc(COC(=O)NN=C2C[C@@H](O)[C@@H](O)[C@@H]3[C@H]4C(=O)N([C@@H](C)c5ccccc5)C(=O)[C@@H]4CC[C@H]23)cc1 | nt | -1%[8.59 µM]
COc1ccc2cc(CCC(C)=O)ccc2c1 | 50%[17.8 µM] | 54%[17.8 µM]
Cc1ccccc1C(OCCN(C)C)c1ccccc1 (centres undefined) | -24% | ?
CC1CC(C)C(=O)[C@H](C(O)CC2CC(=O)NC(=O)C2)C1 (some centres undefined) | 5.6µM* | 2.5µM*
CC1=C(O)C(=O)C=C2C1=CC=C1[C@]2(C)CC[C@@]2(C)C3C[C@](C)(C(=O)O)CC[C@@]3(C)CC[C@@]12C (some centres undefined) | 4.5µM* | 4µM*
Cc1ccc2c(c1)Cc1c(C(=O)NC3CCCCC3)nn(-c3ccc(Cl)cc3Cl)c1-2 | -8% | ?
CC(CCN1CCCc2nc(C)c(C)cc21)=NO[C@H](C)c1cn([C@H](CO)Cc2ccccc2)nn1 | 1%[8.59 µM] | ?
Fc1ccc(C(c2ccc(F)cc2)N2CCN(C/C=C/c3ccccc3)CC2)cc1 | 32µM*! | 2.5µM*
CCCCC/C=C\C/C=C\C/C=C\C/C=C\CCCC(=O)NCC(=O)O | ? | -56%
CC(C)CON=C1C[C@@H](O)[C@@H](O)[C@@H]2[C@H]3C(=O)N(c4ccc(F)cc4F)C(=O)[C@@H]3CC[C@H]12 | -29%[8.59 µM] | -10%[8.59 µM]
CN(C)CCC=C1c2ccccc2C=Cc2ccccc21 | 32µM*! | 11µM*
O=C(OCc1cn([C@@H]2CN(C(=O)C3CCCCC3)[C@@H](c3ccc(Cl)cc3)C[C@@H]2O)nn1)c1ccccc1 | 14% | ?
CC(CCN1CCCCc2nc(C)c(C)cc21)=NOC[C@@H](O)[C@H]1O[C@@H]2OC(C)(C)O[C@H]2[C@@H]1O | nt | 18%[8.59 µM]
CCCCCCCCCCCC[N+](C)(C)Cc1ccccc1 | 14µM* | 20µM*
COCCN1C(=O)NC(c2cccc(C(F)(F)F)c2)C(C(C)=O)=C1C (centres undefined) | -24%[8.59 µM] | 11%[8.59 µM]
C[C@@H](NS(=O)(=O)c1ccc(Br)cc1F)[C@H](O)c1ccccc1 | 12% | 20%
CCOC(=O)C1(c2ccccc2)CCN(CCC(C#N)(c2ccccc2)c2ccccc2)CC1 | 7.9µM* | 2.5µM*
Cc1c(C2CCN(CCc3ccccc3)CC2)noc1-c1ccc(Cl)cc1 | -12% | 11µM*
COc1ccc(O[C@H]2C=C[C@@H](c3ccccc3)O[C@H]2COC(=O)CCC(C)=NOCC[C@@H]2C=C[C@H](OC(C)=O)[C@@H](COC(C)=O)O2)cc1 | 5%[8.59 µM] | 33%[8.59 µM]
CCCC=Cc1ccc(CN2C(CC(C)C)C(=O)N(Cc3cn(CCC4OCCO4)nn3)CCS2(=O)=O)cc1 (centres undefined) | 3% | ?
CCCCCCC[n+]1ccc(-c2cc[n+](CCCCCCC)cc2)cc1 | -20% | -1%
O=c1[nH]cnc2c1ncn2[C@@H]1O[C@H](CO)[C@@H](O)[C@H]1O | 3% | 10%
SMILES | Lassa entry | MARV entry inh
Cc1ccc2nc(NCCN)c3ncc(C)n3c2c1 | ? | 7.9µM*
C/C=C/C/C=C/CCC(=O)[C@H]1O[C@H]1C(N)=O | 16µM* | 16µM*
COc1cccc([C@H]2Oc3ccc(OC)cc3C(=NO[C@@H](C)c3cc(-c4c(C)cc(C)cc4C)no3)[C@H]2O)c1 | 10%[8.59 µM] | 5%[8.59 µM]
CCCCCC(=O)N1C[C@@H](n2cc(COC(=O)c3ccccc3)nn2)[C@H](O)C[C@H]1c1ccc(Cl)cc1 | 13% | ?
COc1ccc(CCN(C)Cc2cc(-c3cncnc3)ccc2O)cc1OC | -10% | -13%
COc1ccc(O)c(C(C)(C)C)c1 | -9% | ?
Cc1cc2c(C(C)C)c(O)c(O)c(C=O)c2c(O)c1-c1c(C)cc2c(C(C)C)c(O)c(O)c(C=O)c2c1O | 11µM* | 20µM*
COCCNc1nc(-c2ccccc2CN(C)C)nc2ccccc12 | -24% | 13µM*
CCCCCCCCCC[N+](C)(C)CCCCCCCCCC | 25µM* | ?

Screens: PubChem, National Center for Advancing Translational Sciences (NCATS)
